# In all, about 33,000 sequences were measured (“E-score (-0.5 to 0.5)”: median about -0.043, highest 2% from about 0.37 on). Many of the other results were omitted from the sample, so the highest values are more common in it than they were.
# Target: T1, Upc2 (UniProt Q12151)
# T1 sequence: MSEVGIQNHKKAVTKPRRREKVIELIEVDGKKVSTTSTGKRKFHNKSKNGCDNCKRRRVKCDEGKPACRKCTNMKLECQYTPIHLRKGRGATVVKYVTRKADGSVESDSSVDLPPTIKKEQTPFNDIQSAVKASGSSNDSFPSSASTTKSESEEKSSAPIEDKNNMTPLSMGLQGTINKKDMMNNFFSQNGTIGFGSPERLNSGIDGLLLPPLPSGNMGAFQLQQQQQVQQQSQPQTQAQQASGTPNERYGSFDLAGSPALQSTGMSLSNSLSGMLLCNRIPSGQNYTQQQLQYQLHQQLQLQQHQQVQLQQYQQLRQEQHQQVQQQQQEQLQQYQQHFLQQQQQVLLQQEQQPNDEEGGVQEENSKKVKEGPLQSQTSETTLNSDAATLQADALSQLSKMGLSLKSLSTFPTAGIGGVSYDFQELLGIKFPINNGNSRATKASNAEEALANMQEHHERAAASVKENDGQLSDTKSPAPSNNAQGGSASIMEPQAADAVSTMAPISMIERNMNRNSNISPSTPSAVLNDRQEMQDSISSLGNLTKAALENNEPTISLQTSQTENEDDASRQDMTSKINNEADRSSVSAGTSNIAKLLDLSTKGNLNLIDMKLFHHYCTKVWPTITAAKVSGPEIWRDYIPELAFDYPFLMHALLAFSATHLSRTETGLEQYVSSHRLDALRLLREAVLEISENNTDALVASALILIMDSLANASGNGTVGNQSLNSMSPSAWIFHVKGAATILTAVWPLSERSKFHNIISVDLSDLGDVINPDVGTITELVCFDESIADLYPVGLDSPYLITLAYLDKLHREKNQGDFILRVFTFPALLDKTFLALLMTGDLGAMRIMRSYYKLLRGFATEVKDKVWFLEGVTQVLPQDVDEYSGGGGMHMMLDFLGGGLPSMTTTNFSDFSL
# Assay: PBM E-score (8-mer binding enrichment) (E-score (-0.5 to 0.5)); higher = stronger / more preferred TF binding
# Details: protein concentration: 200 nM; construct: GST-full length
# Method: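 Universal 'all 10-mer' protein binding microarrays (Agilent AMADID 015681) probed with GST-tagged S. cerevisiae TFs (full-length or DBD) made by in vitro transcription/translation (PURExpress), about 100-200 nM. Bound TF was detected with fluorescent anti-GST. Each ungapped 8-mer (which stands for itself and its reverse complement) is scored by the PBM enrichment score (E-score), a modified Wilcoxon-Mann-Whitney statistic from -0.5 to +0.5, computed with the Universal PBM Analysis Suite. Scale: above 0.35 generally sequence-specific binding.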
row,Sequence,PBM E-score
1,CCATCGTA,0.44
2,CCTTTATC,-0.132
3,AGGGAACG,0.39
4,AAGGACAT,0.0482
5,AAAAAACA,-0.00292
6,CGAAACGA,0.447
7,AAGGTTCA,-0.145
8,CCGAGGGC,0.094
9,ATAGTACC,-0.084
10,CCGAGCCA,-0.0165
11,CCCTATAC,0.342
12,ACGTATGA,0.243
13,ACGACAGC,0.336
14,GTATAGAA,0.345
15,ATCATACC,-0.02
16,ATCGTTAC,0.264
17,AACCTCGA,0.0605
18,AACGAGTT,0.399
19,AACGAAAA,0.368
20,GCTCGTAA,0.456
21,GATTAGCC,0.0747
22,ACGAGGCC,0.381

row,Sequence,PBM E-score
1,TCTCCTAA,-0.00947
2,GATTGTGA,-0.112
3,AGCGTGGA,-0.0828
4,AGAACACC,-0.039
5,AACGAGTC,0.414
6,ACCGATCT,-0.0555
7,ATATACGG,0.456
8,TACGATCA,0.422
9,CGTTTATA,0.45
10,CTTGACTC,-0.0404
11,CCGGTACC,-0.196
12,GGCCGTAA,0.255
13,ACCGAACT,0.0158
14,AAAGGCTA,-0.173
15,AACGAGTG,0.414
16,ATTACGTA,0.309
17,CATATTCA,-0.0449
18,CTACGGGA,0.00845
19,AGATTGCT,-0.117
20,AAACGTAC,0.33
21,CGGGGGGC,0.063
22,ATTATGAG,-0.102

row,Sequence,PBM E-score
1,TGTACACA,0.0892
2,GTGCTCGA,0.0349
3,CGACCCTC,0.0606
4,ATTAGCCG,0.0535
5,CACGACTC,0.0449
6,CCTAAACC,0.0842
7,CCGTCCAC,-0.0949
8,CCGAGGTC,0.0232
9,CTAGACCA,-0.217
10,TCGTATCA,0.463
11,GCTGCGGA,-0.164
12,GTTAACGA,0.442
13,ACTTATCG,0.00736
14,ATACATGC,0.169
15,AAGGTCAG,-0.239
16,CTTAGGCA,-0.361
17,ATAGATCC,-0.0535
18,CCCGTTTC,0.197
19,CCGATGGA,0.109
20,ACGTAAGA,0.146
21,ATGTGAAC,0.00151
22,CACGACGG,0.129

row,Sequence,PBM E-score
1,AATGACCC,-0.157
2,AATACGTG,0.155
3,GGGTACAA,-0.0246
4,AACGAAAC,0.37
5,AGTCGTTC,0.41
6,GAAGAAAC,0.0334
7,AACATTGT,0.0538
8,GATCTCTA,-0.0508
9,ACGTTTTA,0.188
10,CTGGGTGC,-0.106
11,ATTTATAA,0.0439
12,GCTCGTCC,-0.249
13,AGTCCTCA,-0.296
14,CCTAGATA,-0.0107
15,ATAAACTG,-0.0103
16,GTGTGGCA,-0.371
17,ATACGCAA,0.37
18,AAGGCCGT,0.244
19,GGTCCCCA,-0.24
20,AGTACCCC,-0.00507
21,ACTCGTAC,0.472

# — the supplement of paper PMC3334620
